# A selection: hits, their analogues and other compounds. The true share with any hit is near 32%.
# CYP2C9 activ: increases human cytochrome P450 2C9 activity | activation factor at 5 µM | recombinant CYP2C9, luciferin-H conversion, luminescence; active compounds read high; factor 1 = untreated enzyme, 0 = blocked | 96,000 tested, 1.4% active | P11712;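 active = activation factor of 2 or more for CYP2C9 at a 5 µM dose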;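 note: 0 = sulfaphenazole-blocked wells and 1 = vehicle-only wells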
# CYP2C19 inh: human CYP2C19 inhibition. P33261. CYP2C19 Supersomes, luciferin-H EGE luminescence, 30 min. inhibition, % at 5 µM. 96,000 tested, 21% active. AID 778;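 active = CYP2C19 inhibition above a set limit at 5 µM in the primary screen, cut at about 50% in these data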;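 note: plate controls were negative control wells for no effect and 2.5 mM tranylcypromine positive control for full effect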
# Target sequence (P33261 whole entry, looked up): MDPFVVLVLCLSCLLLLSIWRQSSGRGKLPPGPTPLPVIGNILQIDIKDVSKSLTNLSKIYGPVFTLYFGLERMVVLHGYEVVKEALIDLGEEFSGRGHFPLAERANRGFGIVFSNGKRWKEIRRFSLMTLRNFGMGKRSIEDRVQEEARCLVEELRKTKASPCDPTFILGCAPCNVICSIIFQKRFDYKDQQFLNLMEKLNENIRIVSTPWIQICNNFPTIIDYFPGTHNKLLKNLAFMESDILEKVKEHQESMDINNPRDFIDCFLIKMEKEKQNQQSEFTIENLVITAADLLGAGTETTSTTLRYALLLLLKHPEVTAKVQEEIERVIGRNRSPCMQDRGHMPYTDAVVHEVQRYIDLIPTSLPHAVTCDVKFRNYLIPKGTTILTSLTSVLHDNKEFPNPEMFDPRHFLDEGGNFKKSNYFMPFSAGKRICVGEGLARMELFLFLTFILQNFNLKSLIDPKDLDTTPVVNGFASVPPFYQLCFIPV
# PostGolgi yeast: growth inhibition of a yeast mutant, post-Golgi transport screen; post-Golgi transport phenotypic cell assay; inhibition, % at 10 µM; 98,000 tested, 0.9% active; AID 739;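 note: yeast cells grown in 1536-well plates; yeast grown about 18 h at 30C before absorbance read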
# PostGolgi ctrl: growth of the yeast control strain, post-Golgi counter-screen. AID 738. inhibition, % at 10 µM. efflux-deficient yeast background strain, growth absorbance A615, 16 h. 98,000 tested, 5% active
# CYP2C9 inhib: blocks human cytochrome P450 2C9. CYP2C9 Supersomes, luciferin-H conversion, luminescence. 96,000 tested, 20% active. inhibition, % at 5 µM. AID 777;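 active = blocking of liver enzyme CYP2C9 beyond about 50% at 5 µM, limit read from the data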
# CYP2C19 activ: increases human CYP2C19 enzyme activity | recombinant CYP2C19, luciferin-H EGE luminescence; active compounds read high; 0 = fully inhibited enzyme, 1 = untreated enzyme | activation factor at 5 µM | 96,000 tested, under 10 active | AID 1025;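 active = activation factor of at least 2 at 5 µM in the primary screen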;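 note: 0 = wells with 2.5 mM tranylcypromine and 1 = vehicle-only wells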
# Numbers without * were called inactive; / = no result given. Cut-off read from the data, not from the text of the source, unless noted: active = inhibition above about 30%; inactive = the rest.
SMILES,CYP2C9 activ,CYP2C19 inh,PostGolgi yeast,PostGolgi ctrl,CYP2C9 inhib,CYP2C19 activ
O=C(N/N=C/c1ccc2ccccc2c1)c1ccc(COc2ccc3c(c2)CCC3)o1,0.5,48.5,-3.3,0.6,48.4,0.5
Cc1ccc(Nc2nc(N)nc(CN3CCc4ccccc4C3)n2)cc1,0.5,55.0*,4.2,4.2,51.7*,0.4
COc1cc(NC(=O)c2cc(Cl)ccc2Cl)ccc1-c1cc2ccccc2oc1=O,1,12.4,3.6,6.7,-1.2,0.9
CCOC(=O)/C(=N\Nc1cc(C(F)(F)F)ccc1Cl)N(CC)CC,0.6,80.1*,-1.3,3.2,42.3,0.2
CCOC(=O)c1c(NC(=O)CC2SC(=NC)N(C)C2=O)sc(C)c1C (stereo not given),0.7,34.4,-2.1,-16.9,31.5,0.7
COc1ccc(S(=O)(=O)N(C)CC(=O)Nc2ccc(F)cc2)cc1,2.2*,45.1,10.3,17.3,-119.7,0.5
O=C(Cn1cncn1)NCc1cccc2ccccc12,1,36.9,20.6,-8.0,3.2,0.6
NC(=S)N/N=C/c1ccc(-c2ccc(Cl)c(Cl)c2)o1,0.9,3.0,66.8*,81.3*,11.2,1
O=C(CN(c1ccc(F)cc1)S(=O)(=O)c1ccc2c(c1)OCCO2)NCc1ccncc1,0.3,89.8*,0.5,6.1,73.2*,0.1
Nc1nc(SCC(=O)N2CCCc3ccccc32)[nH]c(=O)c1-c1ccccc1,0.5,45.8,-3.4,-5.1,51.1*,0.5
CCCc1nc2ccccc2c(C(=O)OCC(=O)NCc2ccco2)c1CC,0.3,45.7,7.2,15.7,70.2*,0.5
Cn1c(=O)c2nnn(/N=C(\c3ccccc3)C3CC3)c2n(C)c1=O,0.9,28.8,10.5,12.3,9.5,0.7
COc1cc(OC)cc(C(=O)NCc2n[nH]c(=S)n2-c2ccccc2)c1,0.8,64.4*,0.3,7.1,16.9,0.4
CC1(C)CC(=O)C=C(OC(=O)c2ccc(Cl)cc2)C1,0.5,17.8,8.9,7.4,53.1*,0.8
Cc1noc2ncnc(Oc3ccccc3)c12,0.5,75.9*,3.8,1.9,48.8,0.2
COCCOC(=O)C1=C(C)NC2=C(C(=O)CC(C)(C)C2)C1c1cc2c(cc1Br)OCO2 (stereo not given),0.2,94.2*,/,/,81.1*,0.1
CCC(Oc1ccccc1)C(=O)Nc1cc(C)on1 (stereo not given),0.5,36.3,-0.2,5.9,46.2,0.6
O=C(N1CCOCC1)N1CCN(c2ccccc2)CC1,0.9,33.3,10.5,2.6,9.9,0.7
O=C(COc1cccc2ccccc12)N1CCN(c2ccccc2)CC1,1.7,95.3*,-16.2,12.8,-71.7,0
CCOC(=O)c1cnc(C(C)(C)C)[nH]c1=O,/,/,-2.3,7.9,/,/
CCC(C)Nc1nc2c(c(=O)n(C)c(=O)n2C)n1Cc1ccc(F)cc1 (stereo not given),0.5,23.6,-6.8,35.4*,49.0,0.8
COc1cc(C)c(S(=O)(=O)Nc2ccc(CC(=O)O)cc2)cc1C,/,/,11.8,6.3,/,/
CC(C)CCN1CC(O)=C(c2nc(-c3ccc(Cl)cc3)cs2)C1=N,0.8,11.5,9.4,-0.8,22.0,0.9
CCCCCCC1CCC(C(=O)Nn2c(C)nc3ccccc3c2=O)CC1 (stereo not given),0.1,41.5,-3.6,10.1,90.8*,0.6
CCOC(=O)N1CCC(n2c(SCC(=O)OCc3ccccc3)nc3ccsc3c2=O)CC1,0.5,37.7,-7.2,9.0,47.2,0.6
SMILES,CYP2C9 activ,CYP2C19 inh,PostGolgi yeast,PostGolgi ctrl,CYP2C9 inhib,CYP2C19 activ
O=C(Nc1ccc2c(c1)OCO2)C1CCCN1C(=O)NCc1ccccc1 (stereo not given),0.3,97.2*,-2.9,-2.4,72.0*,0
COc1ccc(S(=O)(=O)N(C)Cc2cccs2)cc1Br,1.4,96.4*,13.1,18.7,-35.7,0
Cc1ccc(O)c(-c2cc(C(F)(F)C(F)F)nc(-c3ccccc3)n2)c1,1,-5.3,6.7,11.1,4.2,1.1
Cc1ccc(CSC2=NCCN2C(=O)C2CC2)cc1,0.8,92.4*,-1.2,6.0,19.4,0.1
Nn1c(-c2ccco2)n[nH]c1=S,0.9,1.7,4.2,-9.6,8.7,1
CCOc1ccc(N(CC(=O)Nc2ccc(C)c(C)c2)S(=O)(=O)c2c(C)noc2C)cc1,/,/,4.5,24.8,/,/
CC(=O)Nc1ccc(S(=O)(=O)NCc2ccc3c(c2)cc(C)n3C)cc1,0.5,32.7,2.1,4.5,47.1,0.7
O=C(NC1(C(F)(F)F)NC(=O)N(C2CCCCC2)C1=O)c1cccs1 (stereo not given),0.6,47.0,-1.1,1.7,42.8,0.5
O=C(Nc1c2ccccc2nc2ccccc12)C(Cl)(Cl)Cl,0.8,9.6,1.9,1.8,22.7,0.9
CCC(CC)NC(=O)c1cc(OC)c(OC)cc1[N+](=O)[O-],0.9,-7.8,-1.4,1.2,7.3,1.1
Cc1ccc(S(=O)(=O)N(CC(=O)NCCC2=CCCCC2)Cc2ccccc2)cc1,0.4,39.1,12.3,16.1,56.7*,0.6
O=C1NCN(c2ccccc2)C12CCN(c1nnnn1-c1ccccc1)CC2,0.8,58.2*,7.9,8.1,20.0,0.4
O=C1/C(=C/c2cccnc2)Oc2cc(OS(=O)(=O)c3ccc(F)cc3)ccc21,0.2,44.8,1.7,5.8,83.6*,0.6
Nc1nc(CN2CCN(Cc3ccccc3)CC2)nc(Nc2ccccc2)n1,1,-8.9,-5.7,-4.6,-4.0,1.1
O=C(CSc1nnc(-c2c[nH]c3ccccc23)o1)N1c2ccccc2CCc2ccccc21,0.1,78.8*,2.1,24.9,92.4*,0.2
O=C(CSc1nnc(-c2ccc(Br)cc2)o1)Nc1cccc2ccccc12,0.3,70.1*,-11.7,5.1,74.0*,0.3
CCc1sc(NS(C)(=O)=O)nc1-c1ccccc1,0.8,10.1,-1.6,-0.6,18.4,0.9
CCCCc1nn(-c2cc(Cl)ccc2OC)c2c1C(=O)CCC2,0.1,96.6*,-13.3,16.7,91.5*,0
Cc1ccccc1C1CC(c2ccccc2OC(F)F)Nc2ncnn21 (stereo not given),0.4,75.1*,11.4,15.7,59.7*,0.2
Cc1ccc(S(=O)(=O)N(C)CC(=O)N2CCN(c3ccccn3)CC2)cc1,1.5,11.2,3.3,4.6,-48.5,0.9
Cc1cccc(NC(=O)Cn2cccc2)c1,0.8,23.6,-1.1,-2.6,22.1,0.8
Fc1ccc(C2CC(c3ccccc3)Nc3ncnn32)cc1 (stereo not given),1,53.3*,-4.2,14.2,-2.3,0.5
CCOC(=O)CSc1nc2cc(C(=O)N3CCCC3)ccc2c(=O)n1Cc1ccccc1,0.6,44.8,14.1,13.4,42.5,0.6
CCCCC1C(C#N)=C(C)NC2=C1C(=O)CC(C)(C)C2 (stereo not given),0.1,90.0*,-1.0,8.0,85.8*,0.1

# Assay outcomes (PubChem BioAssay)
